Assay outcomes (PubChem BioAssay)
Granule exo inh: LAMP-1 surface exposure blockers, TALL-104 cells – cell-based, flow cytometry, MLPCN library, primary screen. 0.66% of 360,000 active. inhibition, % at 10 µM. TALL-104 LAMP-1 surface exposure; cells stimulated with thapsigargin and PMA. AID 651702, 2012;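 active means inhibition above about 55%, limit read from the data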
CaV13 ICDI inh: Primary screen for inhibitors of IQ motif and Ca2+-dependent inactivation inhibitor domain binding in CACNA1D, Förster resonance energy transfer in living cells, … | HEK cells, CFP/YFP FRET ICDI-IQ, plate reader, 10 min; percent FRET-ratio fall versus neutral wells | inhibition, % at 12.3 µM | 0.098% of 340,000 active;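 active means mean replicate inhibition of at least 30% and at least 1% of replicates passing that level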;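 further: 0% = median of the neutral control wells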
ABCB6 inh 2: ABCB6 transporter inhibitors, primary screen, K562-ABCB6 cells, flow cytometry, MLPCN library. AID 602162, 2011. K562-ABCB6 porphyrin accumulation, 1 h; stronger effect = lower value. 0.19% of 360,000 active. fluorescence ratio to DMSO, % at 10 µM. ATP-binding cassette sub-family B member 6 (Homo sapiens), Q9NP58;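 active means fluorescence ratio to DMSO below 75%, the collection mean minus 3 SD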;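 further: signal is porphyrin accumulated inside mitochondria; 100% equals median channel fluorescence of DMSO control wells; lower ratio means ABCB6 inhibition with less porphyrin fluorescence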
VLA-4 inh: inhibition in human VLA-4 binding assay, primary screen, VLA-4 allosteric modulator project, MLPCN library, flow cytometry, VLA-4 expressing cells; Integrin alpha-4 (Homo sapiens), P13612; ligand binding flow cytometry; inhibition, % (about 7 µM as worked out from the volumes in the protocol); 0.2% of 330,000 active; in the data active means inhibition above about 50%
Target sequence (P13612 whole entry, looked up): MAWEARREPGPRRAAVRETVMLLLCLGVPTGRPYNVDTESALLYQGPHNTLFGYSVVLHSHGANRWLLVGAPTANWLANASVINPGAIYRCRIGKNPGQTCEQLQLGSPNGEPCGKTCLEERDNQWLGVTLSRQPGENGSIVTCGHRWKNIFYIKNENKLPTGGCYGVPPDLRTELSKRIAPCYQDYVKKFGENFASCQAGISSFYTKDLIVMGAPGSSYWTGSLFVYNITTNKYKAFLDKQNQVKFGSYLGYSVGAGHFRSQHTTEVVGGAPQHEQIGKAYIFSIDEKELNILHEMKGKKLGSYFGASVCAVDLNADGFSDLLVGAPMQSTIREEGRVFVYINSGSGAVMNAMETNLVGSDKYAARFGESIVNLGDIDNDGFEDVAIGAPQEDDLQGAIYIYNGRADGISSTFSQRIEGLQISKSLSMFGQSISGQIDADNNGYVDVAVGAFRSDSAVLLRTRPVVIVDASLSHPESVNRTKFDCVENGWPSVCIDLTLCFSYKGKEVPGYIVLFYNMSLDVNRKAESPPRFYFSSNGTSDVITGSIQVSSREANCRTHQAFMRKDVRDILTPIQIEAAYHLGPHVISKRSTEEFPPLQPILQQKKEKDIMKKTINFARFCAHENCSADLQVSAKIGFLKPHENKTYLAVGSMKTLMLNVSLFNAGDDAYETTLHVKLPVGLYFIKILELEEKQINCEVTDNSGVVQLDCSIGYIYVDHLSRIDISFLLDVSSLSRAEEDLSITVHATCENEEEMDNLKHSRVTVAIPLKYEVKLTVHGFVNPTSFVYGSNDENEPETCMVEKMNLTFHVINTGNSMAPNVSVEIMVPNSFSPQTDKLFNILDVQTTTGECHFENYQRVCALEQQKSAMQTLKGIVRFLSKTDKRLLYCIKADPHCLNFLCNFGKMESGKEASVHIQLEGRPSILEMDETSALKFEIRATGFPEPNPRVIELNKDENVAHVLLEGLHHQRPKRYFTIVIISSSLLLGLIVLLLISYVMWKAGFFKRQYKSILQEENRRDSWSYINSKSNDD
VLA-4 mod pick: retest of VLA-4 allosteric modulators, confirmation, cell-based, cherry-picked plates, U937, HUTS-21 LIBS antibody; 2% of 1,300 active; U937 cells, HUTS-21 LIBS mAb binding, flow cytometry; LDV ligand present at threefold Kd; AID 2813, 2010; inhibition, % at 6.7 µM; shares compounds with VLA-4 inh; in the data active means inhibition above about 40%;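 further: 0% = ligand without compound and 100% = no ligand background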
* hit, by the source's call; / = not tested or not shown. An excerpt weighted towards active compounds, which were near 1.1% of everything screened.

SMILES | Granule exo inh | CaV13 ICDI inh | ABCB6 inh 2 | VLA-4 inh | VLA-4 mod pick
CN=C1CN(O)C(c2ccccc2)=c2cc(Cl)ccc2=N1 | 24 | -6 | 93 | 14 | /
COc1ccccc1-c1cc(NC(C)=O)c2ncc(-c3ccccc3)n2c1 | 54 | -12 | 94 | / | /
Cc1cc(Cl)ccc1OCC(=O)O | -1 | -4 | 97 | 56* | -3
c1ccc2c(c1)Nc1ccccc1S2 | -4 | / | 100 | 55* | 13
O=C1NC(=O)N(CCc2ccc(F)cc2)C(=O)/C1=C/c1cccs1 | 80* | -7 | 94 | 23 | /
COc1cc2c(c(OC)c1OC)-c1ccc(SC)c(=O)cc1C(N)CC2 (stereo unspecified) | -12 | -7 | 98 | / | /
COc1cc(/C=C/[N+](=O)[O-])ccc1O | 19 | / | 100 | -17 | /
N#CC1=C(N)Oc2cc(O)ccc2C1c1ccc2c(c1)OCO2 (stereo unspecified) | 0 | 144* | 96 | 9 | /
CNCC[C@@H](Oc1ccc(C(F)(F)F)cc1)c1ccccc1 | 6 | -5 | 96 | -6 | /
O=C(NCCN1CCC2(CC1)C(=O)NCN2c1ccccc1)c1ccccc1C(F)(F)F | / | -11 | / | / | /
CN1C(=O)/C(=C/c2cccn2-c2ccc3ccccc3c2)C(=O)NC1=S | 98* | / | 94 | 9 | /
CCn1nc(/C=C/c2ccccc2)nc2c(=O)n(C)c(=O)nc1-2 | 88* | -5 | 118 | / | /
COc1ccc(CN2C(=O)C(CC(=O)NCc3ccco3)CC(C(=O)N(C)C)=C2C)cc1 (stereo unspecified) | 5 | -2 | 98 | / | /
O=[N+]([O-])c1c(Cl)c(Cl)c(Cl)c(Cl)c1Cl | 14 | -2 | 97 | / | /
Cc1cc(C)cc(N2C(=O)NC(=O)/C(=C\c3cccn3-c3ccccc3)C2=O)c1 | 26 | -6 | 90 | 44 | 16
O=C1CCC[C@@H]2C[C@@]3(C[C@@H]4CCN1[C@H]24)Nc1cc(Cl)ccc1NC3=NCc1ccccc1 | 3 | -10 | 98 | / | /
CNC1CCc2cc(OC)c(OC)c(OC)c2-c2ccc(SC)c(=O)cc21 (stereo unspecified) | -2 | -2 | 100 | / | /
O=C1NC(=S)NC(=O)C1=Cc1cccn1-c1ccc(O)cc1 | 32 | -4 | 93 | / | /
COc1ccc2c(c1)CC1(CN2C)C(=O)NC(=O)N(CCc2ccccc2)C1=O (stereo unspecified) | 0 | -5 | 98 | 2 | /
CN1[C@@H]2CC[C@H]1CC(OC(=O)C1C=Nc3ccccc31)C2 (stereo partly specified) | 0 | -5 | 95 | 51* | 11
N#Cc1ccc2nc(-c3ccc(CN4CCC(n5c(=O)[nH]c6cc(Cl)ccc65)CC4)cc3)c(-c3ccccc3)nc2c1 | / | -15 | / | / | /
CN1OC[C@@H]2CN3C4(C[C@@H]21)c1ccccc1C3(c1ccccc1)c1ccccc14 | / | -3 | / | / | /
Cc1ccc(S(=O)(=O)N[C@@H](CCCCN)C(=O)CCl)cc1 | -2 | -5 | 105 | 53* | -7
C/C1=C\[C@@H](C)C/C=C/[C@H]2[C@@H]3O[C@]3(C)[C@@H](C)[C@H]3[C@H](Cc4c[nH]c5ccccc45)NC(=O)[C@]32C(=O)/C=C/C(=O)[C@@H]1O | 45 | / | 91 | 70* | 37
CCn1nc(-c2cccs2)nc2c(=O)n(C)c(=O)nc1-2 | 79* | / | 121 | / | /
SMILES | Granule exo inh | CaV13 ICDI inh | ABCB6 inh 2 | VLA-4 inh | VLA-4 mod pick
O=c1[nH]c2cc(Cl)ccc2n1C1CCN(Cc2ccc(-c3nc4ccc(F)cc4nc3-c3ccccc3)cc2)CC1 | / | -5 | / | / | /
O=C(NCCN1CCC2(CC1)C(=O)NCN2c1ccccc1)c1cc(C(F)(F)F)ccc1C(F)(F)F | / | -10 | / | / | /
COC(=O)C1=C(c2ccc(Cl)c(C(F)(F)F)c2)C[C@@H]2CC[C@H]1N2C(=O)NCc1ccc2c(c1)OCO2 | 76* | -5 | 95 | -2 | /
CC(C)OP(=O)(O)NC(=O)c1ccccc1 | 5 | 167* | 105 | 6 | /
Cc1ccc(N2Cc3ccccc3-n3nncc3C2)cc1 | / | -2 | / | / | /
Oc1ccc(-[n+]2c(-c3ccccc3)cc(-c3ccccc3)cc2-c2ccccc2)cc1 | 28 | -5 | 90 | 6 | /
C=C1[C@H]2CC[C@H]3[C@]4(C)C[C@H](O[C@H]5O[C@H](CO)[C@@H](OS(=O)(=O)O)[C@H](OS(=O)(=O)O)[C@H]5OC(=O)CC(C)C)C[C@@H](C(=O)O)[C@H]4CC[C@]3(C2)[C@H]1O | -8 | -6 | 96 | 57* | 3
Cc1cc(N2CCNC[C@@H]2C)ccc1N1CC[C@@H](O)C1 | / | -7 | / | / | /
COC(=O)C1C2CC[C@@H](CC1OC(=O)c1ccccc1)N2 (stereo partly specified) | 2 | / | 103 | 8 | -1
Cc1ccc(OC(=O)N(C)C[C@H]2OCc3cnnn3CCCC(=O)N([C@H](C)CO)C[C@H]2C)cc1 | / | -4 | / | / | /
CCN(CC)c1ccc(/C=C/[N+](=O)[O-])cc1 | 71* | -60 | 120 | 13 | /
N[C@@H](Cc1c[nH]c2ccccc12)c1nnc(SCc2ccc(Cl)cc2)o1 | -6 | -5 | 71* | -8 | /
C[CH2][Hg][S]c1ccccc1C(=O)O | 69* | -5 | 92 | 35 | /
CCCCn1c(O)c(C(CC)=Nc2ccc(OC)cc2OC)c(=O)[nH]c1=O | 0 | -4 | 101 | 7 | /
CCOc1ccc(-c2cc(C)[n+](CCc3ccc(OC)c(OC)c3)c(-c3ccc(OCC)cc3)c2)cc1 | 57* | -19 | 85 | 0 | /
CCN1/C(=C\C=C\C2=[N+](CC)c3ccccc3C2(C)C)C(C)(C)c2ccccc21 | 85* | / | / | / | /
O=C1CN(O)C(c2ccccc2)=c2cc(Cl)ccc2=N1 | 0 | 15 | 98 | 101* | -12
N#Cc1ccc(NC(=S)N2Cc3ccc(Br)cc3-n3nncc3C2)cc1 | / | -4 | / | / | /
CCOC(=O)c1c(NC(=O)C(c2ccccc2)c2ccccc2)sc2c1C1CCN2CC1 | 5 | / | 94 | -4 | -3
COc1cc(/C=C(/C)[N+](=O)[O-])ccc1OCc1ccccc1Cl | 85* | / | 88 | 23 | /
CN1C2CCC1C(C(=O)O)C(OC(=O)c1ccccc1)C2 (stereo unspecified) | 0 | / | 99 | 35 | 3
O=C(Cn1c(=O)c(C(F)(F)F)nc2ccccc21)N1CCC2(CC1)OCCO2 | 1 | -7 | 100 | -6 | /
Nc1cc(Cl)c2nonc2c1[N+](=O)[O-] | 16 | -5 | 86 | 50* | 32
O=C(Nc1ccccc1)N1Cc2cc(Br)ccc2-n2nncc2C1 | / | -4 | / | / | /
Fc1ccccc1CNCCc1c[nH]c2ccccc12 | 12 | -2 | 100 | 14 | /
O=C(NCCN1CCC2(CC1)C(=O)NCN2c1ccccc1)C(c1ccccc1)c1ccccc1 | / | -11 | / | / | /
Cc1cccc2nc(-c3ccccc3)c(-c3ccc(CN4CCC(n5c(=O)[nH]c6cc(Cl)ccc65)CC4)cc3)nc12 | / | -14 | / | / | /
